# Assay results taken from PubChem BioAssay AID588342 (National Center for Advancing Translational Sciences (NCATS), 2011).
# Hit rate of the full screen: of about 360,000 compounds, about 25,000 (6.9%) were called active. Not shown: some 9% with an inconclusive outcome. This is one part of a sample in which actives are shown more often than they occur. A number with no mark means an inactive call. Calls follow the shape of the dose curve; as a rule, active = well fitted inhibition curve with a large enough effect; inconclusive = small, poorly fitted or top-dose-only effect; inactive = flat fitted curve, though single readings scatter.
# Target: Luciferin 4-monooxygenase (Photinus pyralis) (UniProt P08659)
# Sequence (P08659 whole entry, looked up): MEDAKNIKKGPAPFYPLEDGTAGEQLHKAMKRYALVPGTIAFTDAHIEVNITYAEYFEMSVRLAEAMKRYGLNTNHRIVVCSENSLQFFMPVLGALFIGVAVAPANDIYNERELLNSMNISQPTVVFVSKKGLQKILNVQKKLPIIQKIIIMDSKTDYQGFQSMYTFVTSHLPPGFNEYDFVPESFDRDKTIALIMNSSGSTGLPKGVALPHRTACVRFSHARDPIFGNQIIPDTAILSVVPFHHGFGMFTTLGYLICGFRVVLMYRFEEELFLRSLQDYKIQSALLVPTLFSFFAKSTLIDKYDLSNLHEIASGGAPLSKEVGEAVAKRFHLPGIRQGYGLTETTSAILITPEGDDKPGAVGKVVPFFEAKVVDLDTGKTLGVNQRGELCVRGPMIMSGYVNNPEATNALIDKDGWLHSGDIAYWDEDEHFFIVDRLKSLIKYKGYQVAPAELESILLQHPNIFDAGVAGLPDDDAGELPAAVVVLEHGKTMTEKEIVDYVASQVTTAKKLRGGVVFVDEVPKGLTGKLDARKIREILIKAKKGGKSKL
# Assay: qHTS profiling assay for firefly luciferase inhibitor/activator using purifed enzyme and Km concentrations of substrates (counterscreen for miR-21 project); also: nearly all actives have a fitted effect of over 55% in size;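 as to activity change, negative = inhibition: plate controls were vehicle for no effect and reference inhibitor for full effect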
# Settings: purified FLuc, luminescence inhibition; series mostly up to 57.5 µM; activity change, negative = inhibition: at the top concentration
# Outline: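 Purified P. pyralis luciferase (10nM final) with 10uM D-luciferin and 10uM ATP (Km levels) in 50mM Tris acetate pH 7.5, 10mM Mg acetate, 0.01% Tween-20, 0.05% BSA; qHTS 6-point titration, ~60 µM downward; luminescence read.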
# Potency is read from the fitted curve at half-maximal effect.
Structure (SMILES),"activity change, negative = inhibition",Potency
Cc1ccc(NC(=O)CN(C)C(=O)COC(=O)c2nccnc2N)cc1,3.32%,–
Cc1ccc2nc(-c3ccc(Br)cc3)cn2c1,–,0.0849 µM (active)
Cn1c2cc(B(O)O)sc2c2cnn(Cc3ccccc3F)c(=O)c21,-0.41%,–
S=c1[nH]nc(-c2cccs2)n1/N=C/c1cn(-c2ccccc2)nc1-c1ccc(Cl)cc1,2.83%,–
Cc1cnc(NC(=O)CSc2nnc(C)s2)s1,1.36%,–
COc1ccc(CCNC(=O)CCc2c(C)nc3c(c(C)nn3-c3ccc(C)c(C)c3)c2C)c(OC)c1OC,-9.01%,–
O=C(NCCN1CCOCC1)c1cccc(S(=O)(=O)Nc2ccc(F)cc2)c1,3.82%,–
COc1ccc(OC)c(CCNC(=O)CCCn2c(=O)c3cccn3c3cccnc32)c1,-0.342%,–
CCn1c(CNC(=O)C23CC4CC(CC(C4)C2)C3)nnc1SCC(=O)Nc1ccc(OC)cc1,2.85%,–
COc1cccc2sc(N(CCCN(C)C)C(=O)C(c3ccccc3)c3ccccc3)nc12,6.95%,–
COc1ccc(NS(=O)(=O)c2ccc(Oc3c(C#N)cccc3C#N)cc2)cc1,-2.11%,–
COC(=O)c1sccc1S(=O)(=O)N(CC(=O)Nc1ccc(C)c(F)c1)c1ccc(C)c(C)c1,-5.87%,–
COc1ccc(CC(=O)N/N=C/c2cc([N+](=O)[O-])cc(Br)c2O)cc1,4.36%,–
CCOC(=O)C1CCCN(C(=O)c2ccc3c(c2)sc2nc(-c4ccc(CC)cc4)cn23)C1 (stereo unspecified),-6.78%,–
Cc1ccc(C(=O)CC2(O)C(=O)N(CCc3ccccc3)c3ccc(Br)cc32)cc1 (stereo unspecified),-12.3%,–
COCc1nc2ccccc2n1Cc1ccccc1Br,1.51%,–
CCN1CCc2nc3sc(C(=O)Nc4ccccc4OC(F)(F)F)c(N)c3cc2C1,0.475%,–
CN(C)Cc1c(C#N)c2ccccc2n1C,1.17%,–
C=CCNC(=O)/C(=C\c1cccc([N+](=O)[O-])c1)NC(=O)c1ccccc1,-1.02%,–
CSc1ccc(CCNC(=O)c2cnn(-c3ccccc3)c2-n2cccc2)cc1,-14.2%,–
CN(Cc1cc2cc(F)ccc2[nH]1)Cc1nc(-c2cnccn2)no1,1.36%,–
O=C(Nc1ccccc1F)C(c1ccccc1)N1Cc2ccccc2C1=O (stereo unspecified),4.63%,–
CNC(=O)c1csc(-c2ccccc2)n1,-4.97%,–
O=C(c1ccc(Cl)nc1)N1CCN(S(=O)(=O)c2ccc3c(c2)OCCO3)CC1,-2.36%,–

Structure (SMILES),"activity change, negative = inhibition",Potency
Cc1cc(C)c([N+](=O)[O-])cc1-c1ccc(/C=N/NC(=O)c2nonc2N)o1,-5.62%,–
CCOc1ccc(-c2nnn(CC(=O)N3CCN(c4ccc(OC)cc4)CC3)n2)cc1OCC,1.79%,–
Cc1ccc(C2C=C(c3ccc(Cl)cc3)Nc3nc(NC(=O)CCC(=O)O)nn32)cc1 (stereo unspecified),-0.821%,–
CC(C)Oc1ccc(CNC(=O)C2CCN(c3nc4ccccc4n(C)c3=O)CC2)cc1,1.52%,–
O=C(CSc1nnnn1C1CCCC1)N1CCCCC1,–,19 µM (active)
COc1cccc(C(c2c(O)cc(C)n(Cc3ccco3)c2=O)N2CCN(c3ccccc3)CC2)c1 (stereo unspecified),-13.6%,–
CC(C)CC(=O)N/C(N)=N/c1nc2ccccc2s1,–,0.953 µM (active)
Cc1noc(C)c1/C=N/Nc1ccc2ccccc2n1,–,1.69 µM (active)
CC(C)(C)c1csc(NC2=NS(=O)(=O)c3ccccc32)n1,–,1.51 µM (active)
O=C(O)c1cccc(NC(=S)N/N=C/c2c[nH]c3ccccc23)c1,–,0.757 µM (active)
Cc1nn(-c2ccccc2)c(C)c1/C=C/C(=O)OC(C)C(N)=O (stereo unspecified),0.623%,–
O=C(CCS(=O)(=O)c1ccccc1)Nc1nc2c(s1)CCCC2,-2.31%,–
CCOc1ccc(NC(=O)c2cc(C)nc3ccccc23)cc1,-13.3%,–
CCOC(=O)C1CCN(C(=O)c2cccc(S(=O)(=O)N(CC)c3ccccc3)c2)CC1,1.65%,–
Cc1ccc(NC(=O)CN2CCc3ccccc3C2)cc1C,-21.8%,–
COc1ccc(C(=O)CSc2nc(C)cc(C)n2)cc1[N+](=O)[O-],-13.8%,–
O=C(Nc1ccccc1)/C(=C\c1ccco1)NC(=O)c1ccco1,0.703%,–
COCCCN(C(=S)Nc1c(C)cc(C)cc1C)C(C)c1ccncc1 (stereo unspecified),0.293%,–
COc1ccc2sc(-c3ccc(N(C)C)cc3)c(C#CCO)c2c1,–,8.49 µM (active)
CCC1CCCCN1C(=S)Nc1ccc(SC(F)F)cc1 (stereo unspecified),–,12 µM (active)
COc1cccc(-c2nnc(SCC(=O)N3CCC(C)CC3)o2)c1,3.58%,–
CCCOc1ccc(-c2nc(N)n[nH]2)cc1,–,13.5 µM (active)
Cc1ccc(Cn2c(SCC(=O)N/N=C/c3ccccc3OCC(=O)O)nc3ccccc32)cc1,-19.8%,–
O=c1[nH]n(-c2ccc([N+](=O)[O-])cc2)c(=O)c2ccccc12,-4.92%,–

Structure (SMILES),"activity change, negative = inhibition",Potency
Cc1cccc(OCC(=O)NCCCNC(=O)c2ccccn2)c1,-1.63%,–
O=C(Nc1ccc2c(c1)OCO2)c1cc(-c2cccc(Cl)c2)on1,3.04%,–
CCOc1ccc(CNC(=O)Cn2cc3c(n2)-c2c(oc(C(=O)N4CCCC4)c2C)CC3)cc1,-0.775%,–
COc1ccc(NC(=O)CCNS(=O)(=O)c2ccc3c(c2)CCCC(=O)N3)cc1Cl,-9.31%,–
COc1ccccc1Oc1ccc(N/C=C2/CCCC2=O)cc1,-13.2%,–
COc1cc(Cl)c(NC(=O)C(NS(=O)(=O)c2cccs2)C(C)C)c(OC)c1 (stereo unspecified),-2.46%,–
CC(C)CN(C(=O)CSc1nncn1C)C1CCS(=O)(=O)C1 (stereo unspecified),0.606%,–
O=C(Nc1c(-c2ccc(F)cc2)nc2ccccn12)c1cccc(F)c1,-11.9%,–
COC(=O)c1ccc2c(c1)N(CC(=O)Nc1ccc(C)c(C)c1)C(=O)c1ccccc1S2,-1.58%,–
Cc1cc(C)cc(NC(=O)CCS(=O)(=O)c2cc3c4c(c2)CCN4C(=O)CC3)c1,-1.85%,–
O=C(NCc1ccccc1)c1cccc(NC(=O)N2CCSc3ncccc32)c1,2.63%,–
O=C(CC(c1cccs1)N1Cc2ccccc2C1=O)Nc1ccc(F)cc1F (stereo unspecified),-8.01%,–
O=c1c2cccnc2n(Cc2cccc(F)c2)c(=O)n1Cc1ccccc1Cl,-8.13%,–
COc1ccc(S(=O)(=O)c2cn(C)c3cc(N4CCCCC4)c(F)cc3c2=O)cc1,2.55%,–
Cc1ccc(S(=O)(=O)N(C)CC(=O)NCC(c2ccc(F)cc2)N2CCOCC2)cc1 (stereo unspecified),6.77%,–
CSCCC(NC(=O)COc1ccccc1)C(=O)N(C)CC(=O)Nc1ccc(C)cc1 (stereo unspecified),-1.45%,–
CC(C)=C(NC(=O)c1ccccc1)C(=O)N/N=C(\C)c1ccccc1O,4.12%,–
Cc1ccc2sc(NNC(=O)c3ccc4c(c3)OCCO4)nc2c1C,-4.15%,–
CSc1ncc(Cl)c(C(=O)Nc2ccc(S(=O)(=O)N3CCCC(C)C3)cc2)n1 (stereo unspecified),5.6%,–
O=C(COc1ccccc1F)Nc1ccc(C(=O)OCc2cc(=O)n3nc(C4CC4)sc3n2)cc1,-1.77%,–
O=C(Nc1ccc(N2CCOCC2)cc1)c1ccc(-c2ccccc2[N+](=O)[O-])o1,–,3.38 µM (active)
COC(=O)C(NS(=O)(=O)c1ccc(F)cc1)c1ccccc1 (stereo unspecified),-0.463%,–
COc1ccccc1C(=O)NCC(=O)NCCSc1ccc(Br)cc1,0.478%,–
O=C(CSCc1ccc(Cl)cc1)N1CCN(Cc2ccc3c(c2)OCO3)CC1,1.28%,–

Structure (SMILES),"activity change, negative = inhibition",Potency
Cc1onc(-c2ccccc2)c1C(=O)NNC(=S)NC(=O)c1ccc(F)cc1,1.17%,–
CCCCNC(=O)c1ccc2c(c1)NC(=O)C(C(C)C)N2 (stereo unspecified),-6.51%,–
Cc1cc2oc(C(=O)N(Cc3ccc(Cl)cc3)Cc3ccco3)c(C)c2cc1Cl,-7.31%,–
O=C(Nc1ccc(F)cc1)C(=O)c1cn(CC(=O)N2CCOCC2)c2ccccc12,–,2.69 µM (active)
O=C(CN1C(=O)NC2(CCCCCC2)C1=O)NCc1cccs1,-3.93%,–
CCCCCOC(=O)c1ccc(N2C(=O)C3C4C=CC(C4)C3C2=O)cc1 (stereo unspecified),-15.4%,–
CCN(CC(=O)Nc1cc(Cl)ccc1C)C(=O)CSCc1ccccc1,-2.11%,–
CN(c1ccccc1)c1ccc(/C=c2\s/c(=C(/C#N)C(=O)C(C)(C)C)n(Cc3ccco3)c2=O)cc1,–,15.1 µM (active)
CC1Cc2cc(S(=O)(=O)CCC(=O)Nc3ccc(F)c(Cl)c3)ccc2N1C(=O)C1CC1 (stereo unspecified),-7.53%,–
COc1cc(Cl)c(C)cc1NC(=O)CCc1nc2cccnc2n1Cc1cccs1,-15.4%,–
COC(=O)c1c(NC(=O)CCCOc2ccccc2)sc2c1CCC(C)C2 (stereo unspecified),1.24%,–
O=C(Nc1cccc([N+](=O)[O-])c1)Nn1cnnc1,2.4%,–
CCOc1ccc2oc(=O)cc(CN3CCN(C(=O)c4ccc(F)cc4)CC3)c2c1,-5.98%,–
Cc1cc(F)ccc1S(=O)(=O)Nc1ccc(C(=O)N(C)Cc2ccco2)cc1,-0.606%,–
CC(Sc1oc(-c2ccco2)nc1S(=O)(=O)c1ccc(Br)cc1)c1ccccc1 (stereo unspecified),3.32%,–
CSCCC(NC(=O)c1ccc(Cl)cc1Cl)C(=O)NNC(=O)c1csc(N2CCOCC2)n1 (stereo unspecified),–,23.9 µM (active)
O=S(=O)(NCc1ccccc1Br)c1ccccc1Br,-13.2%,–
CCn1nnnc1SCC(=O)c1ccc(C)cc1C,–,6.75 µM (active)
CCOC(=O)C1CCCN(C(=O)Cn2ncc3c(C)n(Cc4ccc(F)cc4)c(C)c3c2=O)C1 (stereo unspecified),-11.5%,–
Cc1cccc(NC(=O)Nc2ccc3c(c2)OCO3)n1,–,2.69 µM (active)
CCC(=O)NC(=Nc1nc2ccccc2s1)NC(=O)CC,–,3.79 µM (active)
Cc1ccc(Nc2ncnc3c2cnn3C)c(C)c1,-2.04%,–
COc1ccc(NS(=O)(=O)c2cccc3nsnc23)cc1Cl,4.27%,–
O=C(CCc1ccccc1)Nc1nn[nH]n1,0.606%,–
